The record followed here is PubChem BioAssay (NCATS).

Values joined by “and” are separate entries in the source; they are usually repeats but may differ in a detail not shown here. Equal entries are not always repeated. Unmarked numbers belong to inactive results. Inconclusive results are not listed. Active and inactive are the calls of the source. Unless noted, calls follow the shape of the dose curve; as a rule, active = well fitted curve in either direction with a large enough effect (not every such curve was filed as active); inconclusive = small, poorly fitted or top-dose-only effect, or another doubt; inactive = flat fitted curve, though single readings scatter.

Test [1] in a line: AP1 Signaling Pathway (AID 357).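 Also: ME-180 reporter cells stimulated with EGF at its EC50 level; % is scaled to controls: 0 for no effect and ±100 for the full control effect.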 In short, it runs like this:
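First, ME-180 AP-1-bla cells were cultured overnight at 37 °C in low-serum Opti-MEM. Next, titrated compounds with EC50 EGF were incubated 5 hours. Finally, CCF4 was added for 2.5 hours and the 460/530 nm ratio recorded.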

The target of test [2] is Cytochrome P450 1A2 (Homo sapiens) (UniProt P05177). Kind of test: p450-cyp1a2 (AID 410; calls by dose curve; also: potency is read from the fitted curve at half-maximal effect;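 as to activity change, negative = inhibition: -100% = full effect of reference inhibitor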). In outline: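 Read-out is luminescence from luciferin produced by CYP1A2 demethylation of Luciferin-ME (100uM, at Km). Detection reagent stopped the 60 min NADPH-dependent reaction; signals were normalized to 57 uM furafylline.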
Test [3] in a line: Stat Signaling Pathway (AID 446).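 Also: ME-180 cervical cancer cells given 40 pM IL-6 alongside compound; SIE-controlled beta-lactamase reporter measured as 460/530 nm FRET emission ratio; % is scaled to controls: 0 for no effect and ±100 for the full control effect.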 In outline: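 Emission at 460 and 530 nm (excitation 405 nm) reports SIE-controlled beta-lactamase in ME-180 cells. Cells received compound with 40 pM IL-6 for 5 hrs at 37 C; data scaled between 300 pM IL-6 and 125 nM JAK-inhibitor controls.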
The target of test [4] is Glucocorticoid receptor (Homo sapiens) (UniProt P04150). Kind of test: GR-GFP Redistribution (AID 450;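 active = compounds whose dose series gives a full or clear partial fitted curve of increased nuclear translocation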; also: potency is read from the fitted curve at half-maximal effect). The conditions noted are these: U2OS GR-GFP nuclear translocation, laser cytometry, 2 h.
Test [5] has the same target. Description: GR-EFC Redistribution (AID 451; calls by dose curve; also: potency is read from the fitted curve at half-maximal effect). The note with it: CHO-K1 GR-EFC translocation, beta-gal luminescence, 2 h. In short, it runs like this:
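CHO-K1 cells stably expressing nuclear-localized β-gal enzyme acceptor and GR fused C-terminally to the enzyme donor fragment; ligand-driven nuclear translocation restores β-gal by complementation. Compounds titrated up to 46 uM final, 2 h at 37 °C; luminescence read.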

The target of test [6] is Mitogen-activated protein kinase 10 (Mus musculus) (UniProt Q61831). Description: JNK3 AlphaScreen Assay (AID 530).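 Also: kinase came from lysate of stimulated human HepG2 cells; signal reports phosphorylation of biotinylated GST-cJun 1-79 at Ser73 with 10 µM ATP; % is scaled to controls: 0 for no effect and ±100 for the full control effect.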 In outline:
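Biotinylated GST-cJun(1-79) served as substrate for JNK3 in HepG2 lysates stimulated with IL-1beta and TNF-alpha. ATP was 10 uM final, pH 7.6. Ser73 phosphorylation was quantified by AlphaScreen (680 nm excitation).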
(In general: Bead proximity is the source of the signal in Alpha formats.)

Test [7] is described as follows: NFAT Signaling Pathway (AID 444).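 Also: carbachol stimulus at about its EC50 of 1 µM final; % is scaled to controls: 0 for no effect and ±100 for the full control effect.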 The conditions noted are these: Jurkat NFAT-bla M1, carbachol, beta-lactamase ratio, 5 h; at 17.2 µM (top of the series) unless noted. In short, it runs like this:
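Jurkat cells carrying an NFAT-driven β-lactamase reporter and co-transfected muscarinic M1 receptor were treated with compound plus carbachol (1 uM final, an EC50 level) for 5 h at 37 °C. CCF4 loading followed for 1 h at RT; 460/530 nm ratio gave %activity.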

Test [8] is described as follows: Cell Viability - BJ (AID 421; calls by dose curve;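 also: potency is read from the fitted curve at half-maximal effect; cells exposed to compound for 40 hours at 37 °C before readout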). The note with it: BJ fibroblast viability, qHTS. In short, it runs like this:
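Cytotoxicity in human BJ foreskin fibroblasts is scored as loss of cellular ATP after a 40-hour exposure, measured by luciferase luminescence. Controls are DMSO and 100 uM tamoxifen.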
On the technique in general: Quantitative high-throughput screening tests each substance at several concentrations.

Test [9] in a line: Cell Viability - Jurkat (AID 426;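 active = dose-dependent loss of cell ATP signal giving a full or clear fitted curve, ranked by lower potency value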;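 also: potency is read from the fitted curve at half-maximal effect; cells exposed to compound for 40 hours at 37 °C before ATP read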). The conditions noted are these: qHTS. In outline:
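Cytotoxicity was scored as loss of cellular ATP, measured by luciferase-based luminescence, in Jurkat clone E6-1 cells after 40 h compound treatment; tamoxifen and doxorubicin served as positive controls.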

Test [10] is described as follows: Cell Viability - Hek293 (AID 427;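 active = compounds whose dose-response curve shows a full or clear partial loss of cell viability, called from curve shape rather than a numeric limit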;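 also: potency is read from the fitted curve at half-maximal effect; cells exposed to compound for 40 hours at 37 °C before reading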). The conditions noted are these: qHTS. In short, it runs like this:
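qHTS, human embryonic kidney (adenovirus-transformed) cells; 40 hr cpd, 37 °C; CellTiter-Glo ATP luminescence. Norm: DMSO = 0, 100 uM tamoxifen = 100% inhibition. Hill-fit AC50.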

A short description of test [11]: Cell Viability - HepG2 (AID 433; calls by dose curve;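 also: potency is read from the fitted curve at half-maximal effect; potency for ATP loss meaning cytotoxicity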). The note with it: qHTS. In short, it runs like this:
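Read-out is luciferase-based quantitation of cellular ATP as a measure of viable HepG2 cells after 40 h treatment at 37 °C. Signal decrease is scaled between DMSO-only and 100 uM tamoxifen controls, with AC50 fitted by the Hill equation.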

Test [12] can be described thus: Cell Viability - MRC5 (AID 434; calls by dose curve;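 also: potency is read from the fitted curve at half-maximal effect; cells exposed to compound for 40 hours at 37 °C; potency reflects cytotoxicity seen as loss of intracellular ATP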). The note with it: MRC5 lung fibroblast viability, qHTS. In short, it runs like this:
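Decrease in intracellular ATP, quantified by luciferase light output, reflects compound toxicity toward MRC5 cells exposed for 40 hr in complete culture medium. Concentration-response curves, scaled between DMSO and 100 uM tamoxifen, gave AC50 values.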

A short description of test [13]: Cell Viability - SK-N-SH (AID 435; calls by dose curve;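 also: potency is read from the fitted curve at half-maximal effect; compound exposure lasted 40 h at 37 °C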). The conditions noted are these: SK-N-SH neuroblastoma cell viability qHTS. In outline:
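Luminescent ATP signal served as the viability read-out after 40 hours of compound treatment of human neuroblastoma SK-N-SH cells. Concentration-response data, scaled between DMSO and 100 uM tamoxifen, gave AC50 values by standard Hill modeling.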

Test [14] can be described thus: Cell Viability - N2a (AID 540; active = well fitted curve in the direction sought with a large enough effect; an effect the other way counts as inactive or inconclusive;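 also: cells exposed to compound for 40 h at 37 °C; plate controls were DMSO alone for no effect and tamoxifen control for full effect; nearly all actives have a fitted effect of over 45% in size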). The note with it: N2a mouse neuroblastoma cell viability; at 92.2 µM (top of the series). In short, it runs like this: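 In this qHTS cytotoxicity screen, ATP-dependent luciferase luminescence reports viable N2a cells after a 40 hr compound exposure in complete culture medium. Potencies are AC50 values from standard Hill equation fits.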

A short description of test [15]: Cell Viability - NIH 3T3 (AID 541; active = well fitted curve in the direction sought with a large enough effect; an effect the other way counts as inactive or inconclusive;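 also: plate controls were DMSO alone for no effect and tamoxifen positive control for full effect; nearly all actives have a fitted effect of over 25% in size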). The conditions noted are these: NIH 3T3 cell viability, qHTS; activity change, negative = cytotoxicity: at 92.2 µM (top of the series). In outline: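 In this cytotoxicity screen, acute toxicity is scored as an ATP drop measured by CellTiter-Glo in NIH 3T3 fibroblasts following a 40 hr, 37 °C incubation with compound.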
A short description of test [16]: Cell Viability - HUV-EC-C (AID 542; active = well fitted curve in the direction sought with a large enough effect; an effect the other way counts as inactive or inconclusive; also: % is scaled to controls: 0 for no effect and ±100 for the full control effect; nearly all actives have a fitted effect of over 35% in size). In outline: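 Concentration-dependent ATP loss in HUV-EC-C cells is the measure. Exposure lasts 40 hr at 37 °C; luminescence follows CellTiter-Glo addition, and Hill fits give AC50.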
The nature of test [17]: Cell Viability - H-4-II-E (AID 543; active = well fitted curve in the direction sought with a large enough effect; an effect the other way counts as inactive or inconclusive; also: % is scaled to controls: 0 for no effect and ±100 for the full control effect; nearly all actives have a fitted effect of over 35% in size). In outline:
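AC50 from Hill-modelled qHTS concentration-response curves. H-4-II-E rat hepatoma cells in complete medium, 40 hr exposure at 37 °C, viability by CellTiter-Glo ATP luminescence.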

The nature of test [18]: Cell Viability - SH-SY5Y (AID 544; active = well fitted curve in the direction sought with a large enough effect; an effect the other way counts as inactive or inconclusive;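 also: 0% = DMSO alone and -100% = 100 µM tamoxifen; nearly all actives have a fitted effect of over 55% in size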). In outline:
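Quantitative HTS in SH-SY5Y neuroblastoma cells, 40 hr treatment at 37 °C, ATP content by luciferase luminescence; AC50 from Hill fits.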

Test [19] in a line: Cell Viability - Mesenchymal (AID 546; active = well fitted curve in the direction sought with a large enough effect; an effect the other way counts as inactive or inconclusive;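 also: cells exposed to compound for 40 hours before reading; 0% = DMSO only and -100% = 100 µM tamoxifen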). In short, it runs like this:
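In this qHTS cytotoxicity format, glomerulus-derived human mesenchymal kidney cells received compound for 40 hr, then luciferase-based ATP quantitation. Concentration-response data were fitted with the Hill equation.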

The target in test [20] is Lysosomal acid glucosylceramidase (Homo sapiens) (UniProt P04062). Kind of test: Glucocerebrosidase-p2 (AID 348; in the data active = potency below about 10 µM; also: potency is read from the fitted curve at half-maximal effect). The conditions noted are these: purified GBA, blue fluorogenic substrate, 40 min. In short, it runs like this: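 Normal human glucocerebrosidase (0.2 nM) with blue fluorogenic substrate (80 uM final) in citrate/phosphate pH 5.9 with 10mM sodium taurocholate, 0.01% tween-20; 40 min RT, NaOH/glycine stop; fluorescence Ex 365/Em 440; AC50 from a titration from 0.6 nM upwards.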
Chain of Lysosomal acid glucosylceramidase (Homo sapiens) (P04062 whole entry, looked up): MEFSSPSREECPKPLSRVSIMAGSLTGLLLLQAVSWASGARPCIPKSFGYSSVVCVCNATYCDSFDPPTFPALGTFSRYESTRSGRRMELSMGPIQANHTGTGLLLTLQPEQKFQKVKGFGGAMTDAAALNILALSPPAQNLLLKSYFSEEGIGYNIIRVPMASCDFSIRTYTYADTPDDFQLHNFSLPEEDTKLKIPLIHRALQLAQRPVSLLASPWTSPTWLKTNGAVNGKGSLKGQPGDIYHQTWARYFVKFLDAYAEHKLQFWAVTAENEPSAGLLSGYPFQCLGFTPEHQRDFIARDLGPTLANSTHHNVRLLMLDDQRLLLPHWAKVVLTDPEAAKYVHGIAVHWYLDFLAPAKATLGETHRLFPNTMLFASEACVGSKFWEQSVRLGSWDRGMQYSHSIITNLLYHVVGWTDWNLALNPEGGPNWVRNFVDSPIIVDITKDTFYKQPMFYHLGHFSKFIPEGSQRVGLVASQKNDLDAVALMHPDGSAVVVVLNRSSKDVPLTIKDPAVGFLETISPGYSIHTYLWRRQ

Chain of Glucocorticoid receptor (Homo sapiens) (P04150 whole entry, looked up): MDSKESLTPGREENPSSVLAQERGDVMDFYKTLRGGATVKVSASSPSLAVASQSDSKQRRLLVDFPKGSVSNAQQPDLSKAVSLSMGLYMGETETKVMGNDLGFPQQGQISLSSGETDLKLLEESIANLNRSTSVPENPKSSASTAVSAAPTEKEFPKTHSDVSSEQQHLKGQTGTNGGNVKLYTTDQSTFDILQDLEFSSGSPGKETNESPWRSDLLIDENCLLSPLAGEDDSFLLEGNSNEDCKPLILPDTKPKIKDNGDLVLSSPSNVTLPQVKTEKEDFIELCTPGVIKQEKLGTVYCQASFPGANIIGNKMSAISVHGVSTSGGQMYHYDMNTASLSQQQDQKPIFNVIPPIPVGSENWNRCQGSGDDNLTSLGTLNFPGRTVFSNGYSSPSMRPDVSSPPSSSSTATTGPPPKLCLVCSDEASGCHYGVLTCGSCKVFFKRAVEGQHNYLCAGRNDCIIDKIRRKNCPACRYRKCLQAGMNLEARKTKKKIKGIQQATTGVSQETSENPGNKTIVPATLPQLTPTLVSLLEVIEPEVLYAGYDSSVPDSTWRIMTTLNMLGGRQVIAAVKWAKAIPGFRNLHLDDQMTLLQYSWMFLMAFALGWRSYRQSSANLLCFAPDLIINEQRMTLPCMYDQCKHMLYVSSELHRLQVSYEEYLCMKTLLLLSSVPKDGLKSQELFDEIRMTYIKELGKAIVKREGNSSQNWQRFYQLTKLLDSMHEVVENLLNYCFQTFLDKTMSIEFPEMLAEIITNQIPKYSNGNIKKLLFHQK
Chain of Cytochrome P450 1A2 (Homo sapiens) (P05177 whole entry, looked up): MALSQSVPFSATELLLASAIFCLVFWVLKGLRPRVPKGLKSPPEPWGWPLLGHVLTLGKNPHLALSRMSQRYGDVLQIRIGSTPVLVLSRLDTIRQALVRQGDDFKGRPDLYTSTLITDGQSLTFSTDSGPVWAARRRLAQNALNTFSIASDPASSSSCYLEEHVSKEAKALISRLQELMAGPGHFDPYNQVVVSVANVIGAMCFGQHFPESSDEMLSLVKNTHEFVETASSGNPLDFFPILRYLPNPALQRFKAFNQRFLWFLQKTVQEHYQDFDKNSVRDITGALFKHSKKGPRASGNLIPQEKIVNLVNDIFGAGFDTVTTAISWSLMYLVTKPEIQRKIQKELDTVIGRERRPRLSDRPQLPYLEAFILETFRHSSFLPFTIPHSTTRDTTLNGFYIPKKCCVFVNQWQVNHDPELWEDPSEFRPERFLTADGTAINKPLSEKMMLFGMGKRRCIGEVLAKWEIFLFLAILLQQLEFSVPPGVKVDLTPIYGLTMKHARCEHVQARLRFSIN

For the compound `CCCOc1cc(N)ccc1C(=O)OCCN(CC)CC`, the compound was classed as inactive in [1], in [3] and in test [6]. The results for the Potency in [2], in test [4] and in test [5] were 12.6 µM (active), more than 20.6 µM and more than 20.6 µM, respectively.

With `CC(=O)[C@H]1CC[C@H]2[C@@H]3C=CC4=CC(=O)CC[C@@]4(C)[C@H]3CC[C@]12C`, the outcome in [1], in test [3] and in test [6] was inactive. Moreover, the Potency entry in test [2] was “inactive”. Further, in test [5], the Potency was more than 20.6 µM.

In the case of `Cn1nnnc1SCC1=C(C(=O)O)N2C(=O)[C@@H](NC(=O)[C@H](O)c3ccccc3)[C@H]2SC1`, the compound was classed as inactive in test [1] and in [3]. In test [7], the activity change, negative = inhibition was 5.92%. Besides, in test [4], the Potency was more than 20.6 µM.

Take `Cn1cc(NC(=O)c2cc(NC(=O)c3cc(NC=O)cn3C)cn2C)cc1C(=O)NCCC(=N)N`: the outcome in [1] and in [3] was inactive.

As for `Cc1cc(-c2ccc(N=Nc3ccc4c(S(=O)(=O)O)cc(S(=O)(=O)O)c(N)c4c3O)c(C)c2)ccc1N=Nc1ccc2c(S(=O)(=O)O)cc(S(=O)(=O)O)c(N)c2c1O`, the figures for the Potency in [2], in [4] and in test [5] were 12.6 µM (active), more than 46 µM and more than 46 µM, respectively.

Turning to `ClC(Cl)Cl`, the Potency in test [8], in test [9], in test [10], in test [11], in [12] and in [13] was more than 92 µM in each case. Besides, the compound was called inactive in [6] and in test [19]. Further, the values for the activity change, negative = cytotoxicity in test [14] and in test [15] were -12.8% and -17.2%, respectively. Moreover, the Potency result in test [16], in [17] and in test [18] was “inactive” each time.

As to `O=C(O)Cc1cc(I)c(Oc2ccc(O)c(I)c2)c(I)c1`, the call in test [1], in [3] and in test [6] was inactive. In addition, the Potency in test [2] was 12.6 µM (active); in test [4] it was more than 20.6 µM; in test [5] it was more than 20.6 µM. Also, the activity change, negative = inhibition in [7] was -22.7%.

`CC(=O)Oc1cccc2c1C(=O)c1c(OC(C)=O)cc(C(=O)O)cc1C2=O`: the call in test [1] and in [3] was inactive. In addition, in [7], the activity change, negative = inhibition was -21.4%. In test [4], the Potency was more than 20.6 µM.

`Cc1ncc(C[n+]2csc(CCO)c2C)c(N)n1`: the result in test [1], in test [3] and in test [6] was inactive. The activity change, negative = inhibition in [7] was -0.747%.

On to `C[C@]12CC[C@@H]3c4ccc(OC(=O)c5ccccc5)cc4CC[C@H]3[C@@H]1CC[C@@H]2O`, for which, in [1], the result was inactive.

On to `O=P(O)(O)OP(=O)(O)O`, for which the results for the Potency in test [20], in test [4] and in [5] were more than 11.4 µM, more than 46 µM and more than 9.22 µM, respectively. The compound was classed as inactive in test [1] and in test [3]. The values for the activity change, negative = inhibition in test [7] and in test [6] were 3.99% [at 7.69 µM] and 0.801% [at 11.4 µM], respectively.

As to `N[C@H](CC(=O)O)C(=O)O`, the result in test [1], in [3] and in test [6] was inactive. In test [7], the activity change, negative = inhibition was 13.7% [at 38 µM]. The Potency in test [4] and in test [5] was more than 46 µM in each case.

Regarding `CCSc1ccc2c(c1)N(CCCN1CCN(C)CC1)c1ccccc1S2`, the Potency in [2] is 0.316 µM (active). The compound was classed as inactive in test [3] and in test [6].

As for `CC(=O)N=c1sc(S(N)(=O)=O)nn1C`, the call in [1], in [3] and in [6] was inactive. Further, in test [2], the Potency entry was “inactive”. Moreover, in test [7], the activity change, negative = inhibition was 0.015% and 12.3%. Besides, the Potency in [4] and in test [5] was more than 20.6 µM each time.

For the compound `CC1(C)S[C@@H]2[C@H](NC(=O)C3(N)CCCCC3)C(=O)N2[C@H]1C(=O)O`, the compound was called inactive in test [1], in test [3] and in test [6]. The activity change, negative = inhibition in test [7] was -19.8%. In addition, the Potency in test [4] and in [5] was more than 20.6 µM throughout.
